GPR151 activ: activators of human GPR151; actives 1% (n = 650,000); AID 1508602; activation, % at 11.2 µM; PathHunter beta-arrestin GPR151 cells, luminescence; in the data active means activation above about 4.9%;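 further: 0% = median of compound wells and 100% = cells with positive control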
Target sequence (Q8TDV0 whole entry, looked up): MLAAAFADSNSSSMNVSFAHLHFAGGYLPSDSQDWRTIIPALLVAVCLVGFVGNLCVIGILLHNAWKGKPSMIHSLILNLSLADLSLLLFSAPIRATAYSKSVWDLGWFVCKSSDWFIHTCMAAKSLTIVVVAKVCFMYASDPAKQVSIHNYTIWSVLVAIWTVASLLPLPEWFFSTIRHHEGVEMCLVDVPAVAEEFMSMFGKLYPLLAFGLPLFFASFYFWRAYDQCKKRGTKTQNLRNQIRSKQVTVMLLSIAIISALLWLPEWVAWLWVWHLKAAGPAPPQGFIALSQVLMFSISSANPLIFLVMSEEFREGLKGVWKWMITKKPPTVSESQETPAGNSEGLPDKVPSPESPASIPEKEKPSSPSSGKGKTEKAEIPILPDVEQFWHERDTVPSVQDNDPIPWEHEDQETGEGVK
TEAD-YAP block: TEAD-YAP interaction inhibition | HEK-TIYL cells, TEAD-Gal4/YAP UAS-luciferase luminescence | inhibition, % at 9.12 µM | actives 1.4% (n = 640,000) | AID 1259422; in the data active means inhibition above about 32%;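 further: 0% = median of test compound wells and 100% = reference inhibitor wells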
MITF primary: human MITF inhibition, primary screen; O75030; AlphaScreen MITF homodimerization, bead proximity signal; inhibition, % at 2.6 µM; actives 0.91% (n = 650,000); AID 1259374; in the data active means inhibition above about 50%;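 further: 0% = vehicle wells with protein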
FBW7 activator: activators of human E3 ligase FBW7. Q969H0. AlphaScreen FBW7–phospho-cyclin E peptide binding, activator screen. normalized activity (activation), % at 26.1 µM. actives 0.13% (n = 650,000). AID 1259310; in the data active means normalized activity above about 1.9%;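 further: purified mutant Fbw7 with reduced substrate affinity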
* = called active by the depositor. Sampled rows, rich in hits. Any-hit rate of the full collection: about 3.5%.

SMILES | GPR151 activ | TEAD-YAP block | MITF primary | FBW7 activator
CCOc1ccc(S(=O)(=O)Nc2ccc3oc(C)c(C(=O)OCCOC)c3c2)cc1 | -0.8 | 57.3* | 2.8 | 0.1
CCOc1ccc2c(c1)C(C)=CC(C)(C)N2S(=O)(=O)c1ccc(Cl)cc1 | -0.1 | 60.3* | 5.2 | -0.1
NC(=S)N/N=C/c1cccc(/C=N/NC(N)=S)c1 | 0.0 | 2.0 | 8.9 | -0.1
COc1ccccc1-n1c(C)cc(/C=C2\C(=N)N3N=CSC3=NC2=O)c1C | 0.5 | 74.6* | 20.4 | 0.3
COc1cccc(CNC(=O)C(=O)NCC2CCCN2S(=O)(=O)c2ccc(C)cc2)c1 (centres undefined) | 3.5 | 40.5* | 2.5 | -0.1
Cc1nn(-c2ccccc2)c2c1C(c1ccc(Br)cc1)C(C#N)=C(N)O2 (centres undefined) | 0.4 | 6.5 | -0.3 | 0.0
O=C(O)c1ccc(NC(=O)C2CC(=O)N(Cc3ccc4c(c3)OCO4)C(=Nc3cccc(C(F)(F)F)c3)S2)cc1 (centres undefined) | 0.8 | 15.3 | -0.2 | 0.0
COc1ccc(-c2csc(CC#N)n2)cc1 | 3.5 | 3.5 | 4.3 | 0.0
Cc1cccc(NC(=O)CSc2nnc(NC(=O)c3ccccc3C)s2)c1 | -0.2 | -37.6 | 24.8 | -0.1
C=CCn1c(SCC(=O)N(CC)c2ccccc2)nnc1-c1ccccc1O | -1.1 | 20.3 | 22.4 | 0.2
Cc1ncc(CN2CCCC(C(=O)Nc3cccc(-c4ccc(F)cc4)c3)C2)s1 (centres undefined) | -0.2 | -8.8 | -11.1 | -0.2
O=C(NCCc1ccccc1)c1nnc(-c2cccnc2)o1 | 0.0 | 1.6 | -5.6 | -0.1
CCOC(=O)c1csc2c1CCC/C2=N/OC(C)=O | -0.5 | 36.4* | 5.5 | 1.3
Cc1ccc(C(=O)CO/N=C/c2cccc([N+](=O)[O-])c2)cc1 | -0.3 | -2.9 | -2.4 | -0.1
CCCNc1ccnc2c(-c3cccc(CO)c3)cnn12 | -4.6 | 102.0* | 1.7 | -0.4
CCc1cccc(NS(=O)(=O)c2ccc3c4c2CC(=O)N4CC(C)S3)c1 (centres undefined) | 0.3 | 36.3* | -2.7 | -0.1
CC(=O)NC(c1ccc(Cl)cc1Cl)c1cc(Cl)c2cccnc2c1O (centres undefined) | 0.1 | 19.6 | 4.4 | -0.3
CCCCC(=O)N1CCN(c2nc3c(C)c(Cl)ccc3s2)CC1 | 1.2 | -12.0 | 0.3 | 0.7
N#C/C(=C\c1c(Oc2ccccc2)nc2ccccn2c1=O)C(=O)N1CCOCC1 | 0.4 | 21.0 | -8.8 | 0.1
COC(F)(C(=O)Nc1c(Cl)cccc1Cl)C(F)(F)F (centres undefined) | -0.2 | -3.2 | -11.3 | 0.0
CC(=O)Nc1ccccc1N(C)S(=O)(=O)c1ccc(C)cc1 | 0.3 | 51.0* | -5.3 | 0.1
COCC(=O)NC(c1ccccc1)c1cc(Cl)c2cccnc2c1O (centres undefined) | -0.4 | 24.5 | 27.3 | -0.4
O=C(NCCc1ccc(O)cc1)c1cnc(N2CCN(Cc3ccc4c(c3)OCO4)CC2)s1 | 0.2 | 10.9 | 7.2 | -0.1
O=C(Nc1ccccc1)c1ccc([N+](=O)[O-])o1 | 0.1 | -7.7 | -0.3 | -0.1
COc1ccc2c(c1)CC(c1nc3cc(-c4cn[nH]c4)ccc3o1)CO2 (centres undefined) | 0.7 | -2.1 | 33.5 | 0.8
SMILES | GPR151 activ | TEAD-YAP block | MITF primary | FBW7 activator
O=C1c2cccc(O)c2CCN1Cc1ccccc1 | 0.2 | 15.7 | 4.7 | 0.4
Cc1ncn(-c2ccc(Nc3nccc(-c4ccc(C#N)c(NC(C)C)c4)n3)cc2)n1 | 0.3 | 47.8* | 0.7 | 0.0
Cc1cc(C)n(CC(O)Cn2c(C)c(C)c3ccccc32)n1 (centres undefined) | -0.2 | -4.8 | 52.8* | -0.3
COc1ccc(/C=C/C(=O)c2ccc(O)cc2)cc1 | -5.5 | 55.3* | -17.3 | -0.1
COc1cc(-c2cnc3c(NCc4cccs4)nccn23)cc(OC)c1OC | 0.2 | 38.3* | -1.5 | 1.9*
COc1ccc(-c2cnc3ccc(NCc4ccco4)nn23)c(OC)c1 | -0.6 | 0.0 | -7.4 | -0.1
O=C(N/N=C\c1c(O)ccc2ccccc12)c1cncc(Br)c1 | -0.6 | 9.1 | -1.2 | -0.6
O=C(CCCCn1c(=O)c2ccccc2n(Cc2ccc(F)cc2Cl)c1=O)NCc1cccs1 | -0.8 | -6.1 | -7.3 | -0.1
CN(C)c1cccc(Nc2ccnc3c(-c4cccc(CO)c4)cnn23)c1 | 0.8 | 63.0* | -19.0 | 0.0
O=C(CCN1CCc2ccccc21)c1ccc2c(c1)OCCO2 | 0.9 | 45.1* | 5.0 | 0.1
CCN1/C(=C/c2ccc3ccccc3[n+]2CC)Sc2cc(OC)c(OC)cc21 | -0.5 | 91.3* | 42.0 | -0.5
COc1cc2nc(Nc3ccccc3)nc(Nc3ccc4c(c3)OCO4)c2cc1OC | 2.0 | 2.8 | 0.6 | -0.1
CCC(=O)N/N=C(\C)CC(=O)Nc1ccc2c(c1)OCCO2 | -0.4 | -12.1 | -7.5 | -0.1
CCn1c(=C2C(=O)NC(=O)NC2=O)c2cccc3cccc1c32 | -1.5 | 14.8 | 61.1* | -0.8
CCCCC(=O)N1CCc2cc(OC)c(OC)cc2C1COc1ccc(C(C)C)cc1 (centres undefined) | 1.8 | -6.4 | 14.1 | -0.1
CCOC(=O)CNc1c(-c2ccc(O)cc2)nc2cnccn12 | 0.6 | -6.5 | -2.6 | 0.2
CCC(=O)N1CCc2ccc(NC(=O)c3c(F)cccc3F)cc2C1 | -1.2 | 32.6* | 17.6 | 0.2
O=C(NCc1nc2ccccc2[nH]1)c1ccnc(Nc2ccccc2)c1 | 0.1 | -19.6 | 8.0 | -0.2
O=c1cc(Nc2ccc3c(c2)OCCO3)[nH]c(=O)n1C1CCCCC1 | 1.0 | 58.2* | 10.8 | -0.3
COCCNC(=O)C(=O)N/N=C/c1ccccc1O | -1.3 | -2.2 | 53.3* | -1.7
COc1cccc(/C=C2/SC(=S)N(CCCC(=O)O)C2=O)c1OC | -1.0 | 79.9* | 0.7 | -0.2
COc1cc([N+](=O)[O-])cc(/C=N/NC(=O)c2ccccc2[N+](=O)[O-])c1O | 1.9 | -14.8 | 65.3* | -0.8
Cc1cc([N+](=O)[O-])nn1CC(=O)NCc1ccc(F)cc1C(F)(F)F | -0.7 | 44.3* | 9.6 | -0.1
CC1=NN(c2ccccc2)C(=O)/C1=C/c1cc(C)n(-c2sc3c(c2C(=O)Nc2ccc(C)cc2)CCCC3)c1C | -1.1 | -5.2 | 19.4 | 1.1
Cc1ccc(CN=C(N)Nc2nc(C)cc(C)n2)cc1 | 1.6 | 54.0* | -0.2 | -0.2
CCOc1cc(/C=C2\C(=O)ON=C2c2ccccc2)ccc1OCc1ccccc1 | 1.6 | -6.6 | 57.4* | 0.0
COc1cccc(C2=NN3C(C2)c2cccc(OC)c2OC3c2cccc(OC)c2)c1 (centres undefined) | -0.1 | 37.6* | 6.1 | -0.1
